The panel holds about 79,000 compounds, 15% with a hit somewhere; the sample as a whole holds those more often. Calls of active or inactive are those of the source. Rule as the data show it: active = growth inhibition above about 70%; inactive = the rest.
Tests used:
[1] = NCI Yeast Anticancer Drug Screen. Data for the mec2-1 strain (AID 157); details: S. cerevisiae mec2-1 strain, active compounds read high
Summary of the method: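 Using mec2-1 yeast: add compound, measure growth, express inhibition versus vehicle-treated cultures.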

[2] = NCI Yeast Anticancer Drug Screen. Data for the rad14 strain (AID 159);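 also: 0% = growth of vehicle-treated control cultures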; details: S. cerevisiae rad14 strain growth inhibition, active compounds read high
Summary of the method: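 Screen for anticancer potential: a yeast strain altered in DNA damage repair is grown with compound, and reduced growth is quantified against vehicle controls.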

[3] = NCI Yeast Anticancer Drug Screen. Data for the sgs1 mgt1 strain (AID 161);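 also: 0% = growth of cultures given vehicle only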; details: S. cerevisiae sgs1 mgt1 strain, active compounds read high
Summary of the method: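 This yeast growth screen uses a strain with defined DNA-repair lesions; compound-treated growth is compared with vehicle-treated growth.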

[4] = NCI Yeast Anticancer Drug Screen. Data for the CLN2oe strain (AID 163);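 also: 0% = growth of vehicle-only control cultures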; details: S. cerevisiae CLN2oe strain, active compounds read high
Summary of the method: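 Whole-cell yeast growth assay. A strain engineered for altered cell-cycle control received compound, and inhibition relative to vehicle-treated cultures was recorded.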

[5] = NCI Yeast Anticancer Drug Screen. Data for the cln2 rad14 strain (AID 165);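 also: 0% = growth equal to vehicle treated cultures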; details: S. cerevisiae cln2 rad14 strain, active compounds read high
Summary of the method: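 Yeast strain cln2 rad14, bearing defects in cell cycle control and DNA repair, serves as the test system; values reflect growth inhibition compared with vehicle.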

[6] = NCI Yeast Anticancer Drug Screen. Data for the bub3 strain (AID 167); details: S. cerevisiae bub3 mutant strain, active compounds read high
Summary of the method: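 Screening used yeast with an engineered genetic alteration affecting cell cycle control. Compound-exposed cultures were compared with vehicle cultures, and reduced growth was taken as inhibition.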

[7] = NCI Yeast Anticancer Drug Screen. Data for the wt2 strain (AID 169);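 also: 0% = growth of vehicle-treated yeast cultures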; details: S. cerevisiae wt2 strain growth inhibition, active compounds read high
Summary of the method: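 Treated yeast vs. vehicle-treated yeast: growth inhibition determined.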

[8] = NCI Yeast Anticancer Drug Screen. Data for the sgs1 strain (AID 173);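 also: 0% = growth of vehicle-only control cultures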; details: S. cerevisiae sgs1 mutant, active compounds read high
Summary of the method: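 A genetically defined yeast mutant is incubated with the test compound, and its growth is compared to that of the same strain given vehicle.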

[9] = NCI Yeast Anticancer Drug Screen. Data for the mlh1 rad18 strain (AID 175); details: S. cerevisiae mlh1 rad18 strain growth inhibition, active compounds read high
Summary of the method: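 Steps: expose repair-defective yeast to compound; measure growth; express inhibition against vehicle-treated controls.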

[10] = NCI Yeast Anticancer Drug Screen. Data for the rad18 strain (AID 177); details: S. cerevisiae rad18 mutant growth inhibition, active compounds read high
Summary of the method: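 Measured value is growth inhibition of a yeast strain bearing a DNA repair alteration, referenced to vehicle-treated cells.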

[11] = NCI Yeast Anticancer Drug Screen. Data for the rad52 strain (AID 147);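 also: 0% = growth of vehicle-treated control cultures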; details: S. cerevisiae rad52 mutant growth inhibition, active compounds read high
Summary of the method: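 Here a repair-compromised yeast strain receives each compound; its growth is then quantified and normalised to vehicle-only controls.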

[12] = NCI Yeast Anticancer Drug Screen. Data for the wt1 strain (AID 149);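 also: 0% = growth of vehicle-treated wt1 cultures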; details: S. cerevisiae wt1 strain (SPY 50644) growth inhibition, active compounds read high
Summary of the method: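 Using yeast strain wt1, compound-induced growth inhibition was determined against vehicle-treated cultures.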

[13] = NCI Yeast Anticancer Drug Screen. Data for the rad50EPP+ strain (AID 151);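 also: 0% = growth of vehicle-treated control cultures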; details: S. cerevisiae rad50 mutant strain, active compounds read high
Summary of the method: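 Read-out is yeast growth inhibition relative to vehicle; cells used were the rad50EPP+ strain.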

[14] = NCI Yeast Anticancer Drug Screen. Data for the rad50 strain (AID 155);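 also: 0% = growth of vehicle-only cultures of the same strain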; details: S. cerevisiae rad50 strain growth inhibition, active compounds read high
Summary of the method: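 Relative growth inhibition (compound vs vehicle) was measured in yeast with a defined repair-gene alteration.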

[15] = NCI Yeast Anticancer Drug Screen. Data for the mlh1 strain (AID 171);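 also: 0% = growth of vehicle-treated control cultures of the same strain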; details: S. cerevisiae mlh1 strain growth inhibition, active compounds read high
Summary of the method: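 A yeast strain with a defined genetic lesion serves as the test organism. Cultures receive compound or vehicle, and growth is measured.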

[16] = at 5.0 µM (retest, dose inferred, filed as 0.5)
[17] = at 50.0 µM (retest, dose inferred, filed as 5.0)

Measured: growth inhibition

OC1(c2ccccc2)C2CC=CC2C1(c1ccccc1)c1ccccc1 (stereo unspecified)
active: [3]; [17] 70% | [8]; at 100.0 µM 77% | [9]; [17] 76%
inactive: [1]; at 100.0 µM 49% | [2]; at 1.2 µM -3% | [2]; at 3.7 µM 4% | [2]; at 11.0 µM 6% | [2]; at 33.0 µM 0% | [2]; at 100.0 µM 19% | [3]; [16] 16% | [3]; at 50.0 µM 11.1% | [4]; at 1.2 µM 2% | [4]; at 3.7 µM 8% | [4]; at 11.0 µM 2% | [4]; at 33.0 µM -7% | [4]; at 100.0 µM 10% | [5]; [16] 15% | [5]; [17] 19% | [5]; at 50.0 µM -3.15% | [6]; at 1.2 µM 0% | [6]; at 3.7 µM 2% | [6]; [16] -3% | [6]; at 11.0 µM -9% | [6]; at 33.0 µM 2% | [6]; [17] 52% | [6]; at 50.0 µM 10.9% | [6]; at 100.0 µM 27% | [7]; at 1.2 µM -8% | [7]; at 3.7 µM -11% | [7]; at 11.0 µM -8% | [7]; at 33.0 µM 7% | [7]; at 100.0 µM 54% | [8]; at 1.2 µM -15% | [8]; at 3.7 µM -2% | [8]; at 11.0 µM -2% | [8]; at 33.0 µM 54% | [9]; [16] 19% | [9]; at 50.0 µM 0.45% | [10]; at 1.2 µM -8% | [10]; at 3.7 µM -4% | [10]; at 11.0 µM -4% | [10]; at 33.0 µM 1% | [10]; at 100.0 µM 41%

COC(=O)/C(C#N)=C\NC(=S)C(N)=S
active: [11]; at 11.0 µM 86% | [11]; at 33.0 µM 99% | [11]; at 100.0 µM 98% | [12]; at 33.0 µM 99% | [12]; at 100.0 µM 98% | [13]; at 100.0 µM 97% | [14]; at 11.0 µM 90% | [14]; at 33.0 µM 98% | [14]; [17] 98% | [14]; at 50.0 µM 88.5% | [14]; at 100.0 µM 97% | [1]; at 11.0 µM 98% | [1]; at 33.0 µM 99% | [1]; [17] 99% | [1]; at 50.0 µM 93.2% | [1]; at 100.0 µM 98% | [2]; at 11.0 µM 98% | [2]; at 33.0 µM 99% | [2]; at 100.0 µM 98% | [3]; [17] 98% | [3]; at 50.0 µM 91.1% | [5]; [17] 99% | [5]; at 50.0 µM 89.5% | [6]; at 11.0 µM 99% | [6]; at 33.0 µM 99% | [6]; [17] 99% | [6]; at 50.0 µM 91.3% | [6]; at 100.0 µM 98% | [7]; at 33.0 µM 99% | [7]; at 100.0 µM 98% | [15]; at 11.0 µM 98% | [15]; at 33.0 µM 99% | [15]; at 100.0 µM 98% | [8]; at 11.0 µM 86% | [8]; at 33.0 µM 99% | [8]; at 100.0 µM 98% | [9]; [17] 98% | [9]; at 50.0 µM 89.3%
inactive: [11]; at 1.2 µM -6% | [11]; at 3.7 µM 24% | [12]; at 1.2 µM 8% | [12]; at 3.7 µM 26% | [12]; at 11.0 µM 54% | [13]; at 1.2 µM -24% | [13]; at 3.7 µM -24% | [13]; at 11.0 µM 2% | [13]; at 33.0 µM 64% | [14]; at 1.2 µM 12% | [14]; at 3.7 µM 30% | [14]; [16] 2% | [1]; at 1.2 µM -5% | [1]; at 3.7 µM 24% | [1]; [16] -1% | [2]; at 1.2 µM 4% | [2]; at 3.7 µM 15% | [3]; [16] 13% | [5]; [16] 22% | [6]; at 1.2 µM 24% | [6]; at 3.7 µM 34% | [6]; [16] 4% | [7]; at 1.2 µM -6% | [7]; at 3.7 µM 10% | [7]; at 11.0 µM 40% | [15]; at 1.2 µM 17% | [15]; at 3.7 µM 32% | [8]; at 1.2 µM 9% | [8]; at 3.7 µM 25% | [9]; [16] 50%

From PubChem BioAssay (NCI)
